Screens deposited in PubChem by The Scripps Research Institute Molecular Screening Center.
PAFAH1B3 FP inh = inhibitors of human PAFAH1B3 | recombinant PAFAH1B3, FP-rhodamine probe, fluorescence polarization | Q15102 | actives 0.28% (n = 340,000) | AID 492972 | inhibition, % at 3.39 µM;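 active means inhibition above the screen-wide average of all tested compounds plus 3 SD, cut at about 25% in these data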;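 further: 0% = enzyme with DMSO only and 100% = wells lacking PAFAH1B3 protein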
Target sequence (Q15102 whole entry, looked up): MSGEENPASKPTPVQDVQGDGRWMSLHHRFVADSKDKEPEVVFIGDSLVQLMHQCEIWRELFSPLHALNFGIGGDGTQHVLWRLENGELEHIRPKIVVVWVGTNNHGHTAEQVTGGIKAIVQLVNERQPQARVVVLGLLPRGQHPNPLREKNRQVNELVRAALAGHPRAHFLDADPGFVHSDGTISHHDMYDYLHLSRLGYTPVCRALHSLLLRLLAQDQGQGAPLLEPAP
PKA-R2B activ = activators of human PKA-R2B complex; PKA-R2B holoenzyme dissociation, Cy5-IP20 fluorescence polarization; R2B truncated from residue 108, S112A mutant; 0% DMSO only, 100% 113 µM cGMP; activation, % at 11.4 µM; actives 0.079% (n = 340,000);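 active means activation above a cutoff set at the mean over all compounds plus 3 SD, cut at about 18% in these data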;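 further: higher means more holoenzyme dissociation and a rise in polarization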
Target sequence (P31323 whole entry, looked up, other chains not shown, the tested form may be a part): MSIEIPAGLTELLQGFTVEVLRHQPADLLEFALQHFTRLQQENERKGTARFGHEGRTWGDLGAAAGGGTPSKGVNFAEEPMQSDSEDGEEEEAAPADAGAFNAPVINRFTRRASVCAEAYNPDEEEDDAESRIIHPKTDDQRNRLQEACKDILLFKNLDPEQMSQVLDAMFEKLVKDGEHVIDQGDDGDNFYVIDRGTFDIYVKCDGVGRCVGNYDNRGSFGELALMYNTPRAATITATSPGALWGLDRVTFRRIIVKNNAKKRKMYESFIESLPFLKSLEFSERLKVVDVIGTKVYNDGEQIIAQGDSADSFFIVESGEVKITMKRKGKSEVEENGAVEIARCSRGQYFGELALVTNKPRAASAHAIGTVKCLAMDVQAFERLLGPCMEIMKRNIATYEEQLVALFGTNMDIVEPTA
PKA-R1A act = activators of PKA-R1A complex | P00514+P68181 | activation, % at 11.4 µM | PKA-R1A dissociation, Cy5-IP20 fluorescence polarization; scaled: DMSO 0%, 113 µM cGMP 100% | actives 0.083% (n = 340,000) | AID 504707;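 active means percent activation above the mean of all tested compounds plus 3 SD, cut at about 19% in these data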;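 further: higher means more PKAc released from R1A so a rise in polarization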
pPAFAH inh = pPAFAH (human) enzyme inhibition | Q13093 | recombinant pPAFAH, FP-rhodamine probe fluorescence polarization | inhibition, % at 3.39 µM | actives 1.5% (n = 330,000) | AID 463082;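 active means inhibition above the mean inhibition across the screen plus 3 SD, cut at about 25% in these data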;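 further: inhibitors block binding of the rhodamine activity-based probe so polarization drops; 0% = enzyme with DMSO and 100% = wells lacking pPAFAH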
PAFAH1B2 inh = PAFAH1B2 (human) inhibition; P68402; recombinant PAFAH1B2, FP-rhodamine activity probe, fluorescence polarization; inhibition, % at 3.39 µM; actives 1.2% (n = 340,000);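 active means inhibition above the mean of all tested compounds plus 3 SD, cut at about 24% in these data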;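 further: 0% = enzyme with DMSO and 100% = wells lacking PAFAH1B2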
PAFAH2 inh = PAFAH2 (human) inhibition; Q99487; recombinant PAFAH2, FP-rhodamine activity probe, fluorescence polarization; inhibition, % at 3.39 µM; actives 0.99% (n = 340,000);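 active means inhibition above the mean over all tested compounds plus 3 SD, cut at about 30% in these data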;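 further: inhibitors block probe labeling of enzyme so polarization drops; 0% = enzyme with DMSO and 100% = wells lacking PAFAH2 protein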
PAFAH2 confirm = confirmation of human PAFAH2 inhibitors; inhibition, % at 3.39 µM; recombinant PAFAH2, FP-rhodamine activity probe, fluorescence polarization; actives 65% (n = 2,300); shares compounds with PAFAH2 inh;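 active means mean inhibition over three repeats above a set limit taken from the earlier primary screen, cut at about 30% in these data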;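 further: inhibitor blocks binding of rhodamine activity probe so polarization falls; 0% = enzyme with DMSO and 100% = wells lacking PAFAH2 protein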
* = called active by the depositor; nt = not tested or not shown. Hits are enriched below; roughly 2.6% of the tested compounds scored in any of these assays.

SMILES | PAFAH1B3 FP inh | PKA-R2B activ | PKA-R1A act | pPAFAH inh | PAFAH1B2 inh | PAFAH2 inh | PAFAH2 confirm
CC(C)(C)SC(=O)CC1NS(=O)(=O)OCC1NC(=O)OCC(Cl)(Cl)Cl (configuration not stated) | 5 | 5 | 9 | -5 | 4 | 49* | 34*
CC1=NN(c2ccc(C)cc2)C(=O)/C1=C/c1ccc(-c2cc([N+](=O)[O-])ccc2O)o1 | 20 | 2 | -3 | nt | 11 | 34* | 20
O=C(CNc1ccccc1)N/N=C/c1ccc2c(c1)OCO2 | 10 | -4 | 1 | 1 | -3 | -5 | nt
C/C(=N\NC(=O)c1ccccc1O)c1cccc(NC(=O)c2ccccc2)c1 | 8 | 5 | 3 | 8 | 1 | 5 | nt
CC(NC(=O)COC(=O)c1ccco1)c1ccccc1 (configuration not stated) | -1 | 1 | -2 | 4 | 3 | 32* | 26
CCCN(C(=O)c1nc2nc(C)cc(C)n2n1)c1c(N)n(Cc2ccccc2)c(=O)[nH]c1=O | 3 | -7 | 1 | -1 | 4 | 2 | nt
CC1CC1C(=O)OCC(=O)Nc1ncc(Cl)cc1Cl (configuration not stated) | 8 | 16 | -3 | 17 | 3 | 31* | 17
CC(C)CCNC(=O)C1CCN(S(=O)(=O)c2ccc3c(c2)CC(C)N3C(=O)C2CC2)CC1 (configuration not stated) | 6 | -15 | -11 | 3 | 3 | -1 | nt
N#Cc1ccccc1NC(=O)COC(=O)c1ccc(F)cc1F | 11 | 7 | 10 | 16 | 1 | 46* | 17
O=c1c2c(nc3c(-c4cccc5ccccc45)c[nH]n13)CCC2 | 6 | 5 | -11 | 11 | 1 | 68* | 69*
Cc1cc(C(=O)N/N=C/c2c3ccccc3cc3ccccc23)n[nH]1 | 12 | -1 | 0 | 8 | 6 | 7 | nt
COc1ccc(NC(=O)COC(=O)c2ccc(F)cc2F)cc1 | 0 | 2 | -4 | 16 | 8 | 2 | nt
Cc1ccc(S(=O)(=O)Nc2ccc(C(=O)Nc3ccncc3)cc2)cc1 | 5 | -13 | 0 | 1 | 5 | -13 | nt
Cc1ccc(S(=O)(=O)N2CCOCC2)cc1NC(=O)COC(=O)COc1ccccc1[N+](=O)[O-] | 3 | -10 | 18 | 3 | -1 | 3 | nt
CC(=O)N1N=C(c2ccc3ccccc3c2)OC1(C)C | -1 | -3 | 4 | 4 | 0 | 3 | nt
O=C(COC(=O)C1=COCCO1)Nc1ccc(F)cc1 | 5 | -9 | -2 | 7 | 2 | 69* | 59*
O=C1c2ccccc2-n2c1nc1ccccc1c2=O | 0 | 0 | -7 | 6 | 6 | 32* | 20
O=C(CN1C(=O)C2CC=CCC2C1=O)Nc1nc2ccc(F)cc2s1 (configuration not stated) | -3 | -13 | 15 | 5 | 3 | 4 | nt
CCOc1ccc2ccccc2c1/C=N/NC(=O)c1cc(C)[nH]n1 | -4 | -6 | -7 | 1 | 1 | 49* | 15
COc1ccc(NC(=O)CSc2nnc(CNC(=O)COc3ccc(Cl)cc3)o2)c(OC)c1 | 0 | -2 | 6 | 2 | 20 | 2 | nt
CSc1ccc(Cl)c(C(=O)OCC(=O)NCC(C)C)c1 | 0 | -14 | -4 | 3 | -1 | 43* | 30*
COc1cc(/C=C2\C(=O)ON=C2c2ccccc2)cc(Cl)c1O | -8 | -5 | -2 | 2 | 0 | 33* | 47*
CC(=O)c1ccc(NC(=O)COC(=O)C2CC3C=CC2C3)cc1 (configuration not stated) | 4 | -4 | 6 | 6 | 1 | 20 | nt
COc1ccc(C23CC4CC(CC(C(=O)O)(C4)C2)C3)c(F)c1 | -4 | 8 | -5 | -1 | -2 | 1 | nt
CCCCNC(=O)COC(=O)c1ccccc1F | 0 | 3 | -2 | 12 | 7 | 46* | 40*
SMILES | PAFAH1B3 FP inh | PKA-R2B activ | PKA-R1A act | pPAFAH inh | PAFAH1B2 inh | PAFAH2 inh | PAFAH2 confirm
CC(C)Oc1ccc(C(=O)OCC(=O)c2ccc[nH]2)cc1 | 5 | -1 | -1 | 8 | 2 | 54* | 36*
COc1cc(/C=N/NC(=O)Cc2ccccc2)cc([N+](=O)[O-])c1O | 12 | 1 | 9 | 11 | 8 | -3 | nt
Oc1oc(-c2ccccc2)nc1C=Nc1ccccc1 | 6 | -2 | -13 | 3 | 5 | 28 | nt
Cc1cnc(C(=O)Nc2nnc(SCc3c(Cl)cccc3Cl)s2)cn1 | 13 | -12 | -1 | -1 | 1 | 60* | 50*
O=C(NCCCSc1ccccc1)c1ccc(=O)[nH]c1 | 4 | 2 | -2 | 3 | 6 | -10 | nt
Cc1nn(-c2ccccc2)c(C)c1C(=O)OCC(=O)Nc1ccccc1 | 3 | -2 | -3 | 2 | 7 | 55* | 43*
Cc1ccc(C(=O)OCC(=O)Nc2cc(F)ccc2F)cc1NC(=O)c1ccco1 | -2 | -2 | -10 | -1 | 2 | 78* | 70*
CSc1cccc(NC(=O)N2CCc3ccc(NC(=O)c4ccccn4)cc3C2)c1 | 1 | 2 | -1 | 4 | -6 | -13 | nt
O=C1CCc2ccccc2N1 | -4 | -5 | -4 | 6 | 5 | 4 | nt
CCCSc1nnc(NC(=O)CSc2nc3[nH]c(=O)cc(O)c3s2)s1 | 9 | -2 | 4 | 12 | 4 | 17 | nt
COc1cc(C(=O)OCC(=O)Nc2ccc(C)cc2)cc(OC)c1OC | 6 | 0 | -13 | 0 | 2 | 31* | 16
O=C1c2ccccc2C(=O)N1COc1ccc(S(=O)(=O)N2CCOCC2)cc1[N+](=O)[O-] | 3 | -12 | -2 | 4 | 8 | 4 | nt
Cc1ccc(NC(=O)COC(=O)C2C3CC4OC(=O)C2C4C3)cc1 (configuration not stated) | 4 | 4 | 0 | -3 | 2 | 55* | 55*
CC1CCCC(NC(=O)COC(=O)c2cccnc2Cl)C1C (configuration not stated) | 3 | -9 | -5 | 7 | 6 | 67* | 51*
O=C(OCCN=C1NS(=O)(=O)c2ccccc21)c1cccs1 | 10 | 2 | -4 | 4 | 5 | 38* | 11
C[C@H](CO)N1C[C@H](C)[C@@H](CN(C)C(=O)Nc2ccccc2)Oc2ccc(NC(=O)C3CCCCC3)cc2C1=O | 3 | -4 | -6 | 7 | 4 | 13 | nt
